Experimental data as given in PubChem BioAssay (NCATS).
Inconclusive results are not listed. Calls of active or inactive are those of the source. Unless noted, calls follow the shape of the full dose curve.

Tests used:
[1] = qHTS for Inhibitors of the Functional Ribonucleoprotein Complex (vRNP) of Lassa (LASV) Arenavirus: LASV Primary Screen - GLuc reporter signal (AID 1347082; calls by dose curve; tested in HEK293 reporter line; also: nearly all actives have a fitted effect of over 60% in size)
[2] = qHTS for Inhibitors of the Functional Ribonucleoprotein Complex (vRNP) of Lassa (LASV) Arenavirus: Viability assay - alamar blue signal for LASV Primary Screen (AID 1347083; calls by dose curve; tested in HEK293 reporter line; also: nearly all actives have a fitted effect of over 80% in size)
[3] = qHTS for Inhibitors of the Functional Ribonucleoprotein Complex (vRNP) of Lymphocytic Choriomeningitis Arenaviruses (LCMV): Viability assay - alamar blue signal for LCMV Primary Screen (AID 1347085; calls by dose curve; tested in HEK293 reporter line; also: nearly all actives have a fitted effect of over 80% in size)
[4] = target: Nucleoprotein (Lymphocytic choriomeningitis virus (strain Armstrong)) (UniProt P09992); experiment: qHTS for Inhibitors of the Functional Ribonucleoprotein Complex (vRNP) of Lymphocytic Choriomeningitis Arenaviruses (LCMV): LCMV Primary Screen - GLuc reporter signal (AID 1347086); also: nearly all actives have a fitted effect of over 70% in size
Sequence of Nucleoprotein (Lymphocytic choriomeningitis virus (strain Armstrong)) (P09992 whole entry, looked up): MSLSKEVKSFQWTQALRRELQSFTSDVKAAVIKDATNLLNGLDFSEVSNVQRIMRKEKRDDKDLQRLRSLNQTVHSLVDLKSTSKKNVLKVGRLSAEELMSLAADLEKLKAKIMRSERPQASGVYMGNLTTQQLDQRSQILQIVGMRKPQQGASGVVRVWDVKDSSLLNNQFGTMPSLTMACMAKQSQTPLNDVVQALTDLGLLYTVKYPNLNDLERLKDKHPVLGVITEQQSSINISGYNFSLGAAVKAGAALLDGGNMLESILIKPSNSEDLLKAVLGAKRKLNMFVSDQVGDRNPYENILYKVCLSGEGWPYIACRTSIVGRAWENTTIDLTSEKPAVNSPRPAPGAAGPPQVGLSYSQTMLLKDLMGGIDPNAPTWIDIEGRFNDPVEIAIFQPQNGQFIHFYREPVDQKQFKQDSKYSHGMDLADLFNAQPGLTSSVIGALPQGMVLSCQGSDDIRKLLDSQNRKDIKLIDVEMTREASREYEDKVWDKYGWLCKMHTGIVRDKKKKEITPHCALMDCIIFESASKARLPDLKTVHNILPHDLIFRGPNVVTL

[5] = Primary qHTS for Huh7 cytotoxicity: counterscreen for inhibitors of MERS-S pseudotyped particle cell entry (AID 1479147); conditions: outcome: dose series up to 57.1 µM unless noted
[6] = Primary qHTS for Vero E6 cytotoxicity: counterscreen for inhibitors of SARS-S pseudo-typed particle cell entry (AID 1479150); conditions: outcome: dose series up to 57.1 µM unless noted
[7] = Cytotoxicity counterscreen for inhibitors of SARS-CoV-2 cell entry (AID 1645845); also: nearly all actives have a fitted effect of over 50% in size
Procedure, shortened: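 After a 15 min room-temperature ATPLite 1step step, luminescence reflected ATP remaining in HEK293-ACE2 cells exposed to compound for 1 h plus 48 h at 37 C, with percent activity set by cell and no-cell controls.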

[8] = target: Alpha-galactosidase (Coffea arabica) (UniProt Q42656); experiment: Counterscreen for Glucocerebrosidase Inhibitors: qHTS Assay for Coffee Bean alpha-Galactosidase at pH 5.9 (AID 998; active = well fitted curve in the direction sought with a large enough effect; an effect the other way counts as inactive or inconclusive)
Sequence of Alpha-galactosidase (Coffea arabica) (Q42656 whole entry, looked up): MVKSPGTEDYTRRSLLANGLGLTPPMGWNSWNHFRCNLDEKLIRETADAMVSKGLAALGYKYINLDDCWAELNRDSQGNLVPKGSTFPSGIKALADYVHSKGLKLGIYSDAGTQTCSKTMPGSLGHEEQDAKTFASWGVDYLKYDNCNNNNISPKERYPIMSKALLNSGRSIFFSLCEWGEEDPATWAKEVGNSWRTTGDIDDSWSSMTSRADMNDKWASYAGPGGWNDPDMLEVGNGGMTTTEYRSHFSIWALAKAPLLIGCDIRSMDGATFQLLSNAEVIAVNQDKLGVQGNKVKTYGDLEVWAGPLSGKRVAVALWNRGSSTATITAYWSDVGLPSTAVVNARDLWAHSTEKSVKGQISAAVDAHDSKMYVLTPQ
Procedure, shortened: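 In 50 mM citric acid pH 5.9 with 0.005% Tween-20, coffee bean enzyme hydrolyses 80 uM 4-MU alpha-D-galactopyranoside over 20 min at RT. Activity is normalized to controls; AC50 comes from Hill-modelled concentration-response data.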

[9] = Validation screen for inhibitors of Lassa infection (AID 463096)
[10] = Inducers of the Endoplasmic Reticulum Stress Response (ERSR) in human glioma: Validation (AID 504836; active = well fitted curve in the direction sought with a large enough effect; an effect the other way counts as inactive or inconclusive)
Procedure, shortened: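 Stably transfected U87-MG human glioma cells carrying a GRP78-based luminescent sensor were seeded at 1000 cells/well, pin-dosed with compounds and incubated 16 h. Luciferase reagent was then added, and end-point luminescence was read after 10 min at room temperature.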

[11] = Primary qHTS for inhibitors of MERS-S pseudo-typed particle cell entry (AID 1479149); also: nearly all actives have a fitted effect of over 60% in size
[12] = Primary qHTS to identify inhibitors of SARS-CoV-2 cell entry (AID 1645846); conditions: activity change, negative = inhibition: at 57.1 µM (top of the series) unless noted; also: nearly all actives have a fitted effect of over 45% in size
Procedure, shortened: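 Data are normalized to wells receiving SARS-CoV-2-S pseudoparticles and those given bald particles. Entry signal was luciferase luminescence in stable hACE2 Expi293F cells, 48 hr post-infection, after 1 hr compound pretreatment.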

[13] = target: Alpha-galactosidase (Coffea arabica) (UniProt Q42656); experiment: Counterscreen for Glucocerebrosidase Inhibitors: qHTS Assay for Coffee Bean alpha-Galactosidase at pH 4.5 (AID 957; active = well fitted curve in the direction sought with a large enough effect; an effect the other way counts as inactive or inconclusive)
Procedure, shortened: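 Enzyme is added first (2 nM final), then compounds titrated from 0.7 nM to 77 uM, then 80 uM 4-methylumbelliferyl alpha-D-galactopyranoside; after 20 min at room temperature a pH 10 NaOH/glycine stop precedes fluorescence reading at 365/440 nm.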

[14] = Confirmatory qHTS for VERO E6 Cytotoxicity Assay: Counterscreen for SARS-CoV-2 CPE Assay (AID 1508605); also: nearly all actives have a fitted effect of over 60% in size

CN(C/C=C/c1ccccc1)Cc1cccc2ccccc12
inactive: Potency [1] | Potency [2] | Potency [3] | Potency [4] | outcome [5] | outcome [6] | Potency [7]

C[N+]1(CCCCC[N+]2(C)CCCC2)CCCC1
inactive: outcome [8] | Potency [9] | outcome [10] | Potency [1] | Potency [2] | Potency [3] | Potency [4] | outcome [5] | Potency [11] | outcome [6] | Potency [7]

NCCCNCCCCNC(=O)C(O)NC(=O)CCCCCCN=C(N)N (stereo not given)
inactive: Potency [1] | Potency [2] | Potency [3] | Potency [4] | outcome [5] | Potency [11] | outcome [6] | Potency [7]

O=C1CCCC(=O)C1C(=O)c1ccc(C(F)(F)F)cc1[N+](=O)[O-]
inactive: Potency [1] | Potency [2] | Potency [3] | Potency [4] | outcome [5] | Potency [11] | outcome [6] | Potency [7] | Potency [12]

CC(=O)O[C@H]1Cc2ccccc2N(C(N)=O)c2ccccc21
inactive: outcome [10] | Potency [1] | Potency [2] | Potency [3] | Potency [4] | outcome [5] | Potency [11] | outcome [6] | Potency [7]
-29.9%: activity change, negative = inhibition [12]

CC(=O)Nc1cccc(-n2c(=O)n(C3CC3)c(=O)c3c(Nc4ccc(I)cc4F)n(C)c(=O)c(C)c32)c1
inactive: Potency [1] | Potency [2] | Potency [3] | Potency [4] | outcome [5] | Potency [11] | outcome [6] | Potency [7]

CCC(=O)NCC[C@@H]1CCc2ccc3c(c21)CCO3
inactive: Potency [1] | Potency [2] | Potency [3] | Potency [4] | outcome [5] | Potency [11] | outcome [6] | Potency [7]
-26.7%: activity change, negative = inhibition [12]

CN(C)CCCN1c2ccccc2CCc2ccccc21
inactive: outcome [13] | outcome [8] | Potency [1] | Potency [2] | Potency [3] | Potency [4] | outcome [5] | outcome [6] | Potency [14] | Potency [7]

CC(C)(CO)[C@@H](O)C(=O)NCCC(=O)O
inactive: Potency [1] | Potency [2] | Potency [3] | Potency [4] | outcome [5] | Potency [11] | outcome [6] | Potency [7]
